PubChem BioAssay
Calls of active or inactive are those of the source.

Columns and labels:
[1] = tested on: PRMT1 (protein arginine N-methyltransferase 1); experiment: small molecules binding arginine methyltransferase PRMT1 – biochemical, small-molecule microarray, 635 nm fluorescence, primary screen (AID 1088); details: higher = more signal;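 note: binding of Prmt1 protein to compounds spotted on small-molecule microarray slides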
[2] = growth effects on S. cerevisiae YJM789 – YJM789 clinical isolate, OD600, 24 h, basal, primary screen (AID 1089); details: higher = more signal, called active from +8 up or from −8 down;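 note: growth of clinical yeast isolate S. cerevisiae YJM 789 seeded 1000 cells per well; test concentration not given here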
[3] = S. pombe growth modifiers, basal conditions – strain 972, OD600, 24 h, no modulator, primary screen (AID 1090);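 note: basal condition with compound alone and no growth modifier present; test concentration not given here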; details: S. pombe 972 growth, higher = more signal, called active from +8 up or from −8 down
[4] = budding yeast growth modifiers under rapamycin – strain BY4716, OD600, 96 h, primary screen (AID 1091); note: test concentration not given here; details: S. cerevisiae BY4716 + rapamycin, higher = more signal, called active from +8 up or from −8 down
[5] = target: Torsin-1A-interacting protein 2 (Homo sapiens) (UniProt Q8NFQ8); experiment: small molecules binding lysate-expressed LULL1 – cell lysate, human LULL1 lysate, 635/667 nm fluorescence, primary screen (AID 1092); details: small-molecule microarray, hLULL1 lysate binding, 635 nm fluorescence; higher = more signal;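 note: probe is lysate of COS7 cells overexpressing human LULL1; score merges per-feature 667 nm fluorescence with signal-to-noise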
Chain of Torsin-1A-interacting protein 2 (Homo sapiens) (Q8NFQ8 whole entry, looked up): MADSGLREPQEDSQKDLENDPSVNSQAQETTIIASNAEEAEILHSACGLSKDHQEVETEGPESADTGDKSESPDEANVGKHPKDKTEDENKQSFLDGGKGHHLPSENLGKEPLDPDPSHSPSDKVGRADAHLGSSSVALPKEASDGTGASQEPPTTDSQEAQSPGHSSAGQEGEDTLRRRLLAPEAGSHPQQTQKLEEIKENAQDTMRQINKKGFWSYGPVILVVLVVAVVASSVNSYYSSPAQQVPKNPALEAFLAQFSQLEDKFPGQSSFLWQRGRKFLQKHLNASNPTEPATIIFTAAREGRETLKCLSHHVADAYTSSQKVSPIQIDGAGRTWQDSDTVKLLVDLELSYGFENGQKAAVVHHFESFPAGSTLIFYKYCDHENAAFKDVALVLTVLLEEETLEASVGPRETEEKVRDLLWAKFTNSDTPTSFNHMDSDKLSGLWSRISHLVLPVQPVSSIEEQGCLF

[6] = optical density change of DRC41 E. coli – strain DRC41, OD650, 24 h, E. coli filamentation project, primary screen (AID 1093);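 note: MC1000 strain lacking acrAB efflux and sulA so SOS filamentation is blocked; test concentration not given here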; details: E. coli DRC41 growth, higher = more signal, called active from +8 up or from −8 down
[7] = probe aLefty2 binding to arrayed compounds – biochemical, biotinylated probe, 635/667 nm fluorescence, primary screen (AID 1094); details: small-molecule microarray, higher = more signal;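 note: score merges spot fluorescence near 667 nm with spot signal-to-noise ratio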
[8] = tested on: Noggin (protein binding on small-molecule microarray); experiment: small molecules binding Noggin protein – biochemical, 635/667 nm fluorescence, primary screen (AID 1095); details: 635 nm fluorescence, higher = more signal;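 note: score merges 667 nm feature fluorescence with signal to noise over triplicate slides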
[9] = target: Neurogenic locus notch homolog protein 3 (Homo sapiens) (UniProt Q9UM47); experiment: small molecules binding NOTCH3 protein – biochemical, 635/667 nm fluorescence, primary screen (AID 1096); details: small-molecule microarray, 635 nm fluorescence, higher = more signal
Chain of Neurogenic locus notch homolog protein 3 (Homo sapiens) (Q9UM47 whole entry, looked up): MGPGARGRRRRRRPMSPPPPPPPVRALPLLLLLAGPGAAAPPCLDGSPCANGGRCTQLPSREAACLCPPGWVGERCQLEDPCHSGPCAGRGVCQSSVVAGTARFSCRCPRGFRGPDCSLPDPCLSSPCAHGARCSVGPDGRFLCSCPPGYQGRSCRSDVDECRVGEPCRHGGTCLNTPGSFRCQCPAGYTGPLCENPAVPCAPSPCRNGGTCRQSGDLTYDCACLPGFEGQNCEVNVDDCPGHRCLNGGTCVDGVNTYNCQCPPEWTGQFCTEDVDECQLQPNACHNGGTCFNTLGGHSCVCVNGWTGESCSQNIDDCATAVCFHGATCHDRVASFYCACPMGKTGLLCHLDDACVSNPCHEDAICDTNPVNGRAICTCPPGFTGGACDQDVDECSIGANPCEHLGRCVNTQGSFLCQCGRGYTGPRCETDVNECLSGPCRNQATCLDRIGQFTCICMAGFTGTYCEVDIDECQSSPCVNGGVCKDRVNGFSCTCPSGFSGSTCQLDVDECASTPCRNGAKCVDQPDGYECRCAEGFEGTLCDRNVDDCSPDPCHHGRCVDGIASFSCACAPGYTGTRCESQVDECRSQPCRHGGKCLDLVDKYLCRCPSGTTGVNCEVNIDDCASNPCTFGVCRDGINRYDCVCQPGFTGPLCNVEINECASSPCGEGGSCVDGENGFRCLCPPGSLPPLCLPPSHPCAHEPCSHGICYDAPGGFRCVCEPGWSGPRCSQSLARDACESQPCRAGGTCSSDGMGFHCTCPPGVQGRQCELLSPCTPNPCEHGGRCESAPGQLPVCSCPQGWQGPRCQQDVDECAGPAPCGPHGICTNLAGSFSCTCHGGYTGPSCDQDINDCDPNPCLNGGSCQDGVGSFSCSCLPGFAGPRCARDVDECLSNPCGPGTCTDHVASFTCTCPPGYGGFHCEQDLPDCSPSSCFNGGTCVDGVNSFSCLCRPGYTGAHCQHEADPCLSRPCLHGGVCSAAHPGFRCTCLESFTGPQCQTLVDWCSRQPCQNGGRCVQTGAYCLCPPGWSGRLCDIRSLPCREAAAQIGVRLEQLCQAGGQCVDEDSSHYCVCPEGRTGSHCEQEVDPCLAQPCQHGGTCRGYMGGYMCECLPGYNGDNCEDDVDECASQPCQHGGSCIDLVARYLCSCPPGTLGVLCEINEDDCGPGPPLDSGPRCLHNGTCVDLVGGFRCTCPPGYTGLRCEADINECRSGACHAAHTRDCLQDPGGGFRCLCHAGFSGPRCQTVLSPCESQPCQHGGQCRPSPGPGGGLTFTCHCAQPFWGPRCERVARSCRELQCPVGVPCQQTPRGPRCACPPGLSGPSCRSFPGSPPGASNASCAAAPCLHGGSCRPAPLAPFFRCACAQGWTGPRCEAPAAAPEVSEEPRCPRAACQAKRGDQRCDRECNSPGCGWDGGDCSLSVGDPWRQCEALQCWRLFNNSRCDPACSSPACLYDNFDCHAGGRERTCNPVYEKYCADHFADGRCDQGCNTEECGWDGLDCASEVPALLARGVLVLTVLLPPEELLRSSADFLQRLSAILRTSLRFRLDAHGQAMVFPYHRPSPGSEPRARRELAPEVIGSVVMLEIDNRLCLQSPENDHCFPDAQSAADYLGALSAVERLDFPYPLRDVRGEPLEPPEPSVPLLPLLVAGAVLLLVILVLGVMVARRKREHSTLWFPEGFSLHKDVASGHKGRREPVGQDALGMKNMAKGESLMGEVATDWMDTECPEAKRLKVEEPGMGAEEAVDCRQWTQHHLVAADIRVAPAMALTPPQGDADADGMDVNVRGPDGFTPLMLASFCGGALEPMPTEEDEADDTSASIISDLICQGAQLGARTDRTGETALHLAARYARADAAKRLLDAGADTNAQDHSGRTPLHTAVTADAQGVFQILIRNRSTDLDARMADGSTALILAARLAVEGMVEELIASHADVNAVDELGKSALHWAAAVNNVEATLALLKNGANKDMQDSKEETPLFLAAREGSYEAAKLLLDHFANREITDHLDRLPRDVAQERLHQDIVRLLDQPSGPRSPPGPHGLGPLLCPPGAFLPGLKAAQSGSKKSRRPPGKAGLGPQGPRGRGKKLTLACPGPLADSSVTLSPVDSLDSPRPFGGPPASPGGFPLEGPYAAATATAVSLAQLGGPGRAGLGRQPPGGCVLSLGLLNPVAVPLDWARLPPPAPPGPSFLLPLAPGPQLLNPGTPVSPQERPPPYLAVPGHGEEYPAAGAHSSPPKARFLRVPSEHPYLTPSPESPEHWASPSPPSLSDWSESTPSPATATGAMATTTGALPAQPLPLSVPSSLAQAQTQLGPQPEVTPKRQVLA

[10] = probe aEGFR binding to arrayed compounds – biochemical, biotinylated probe, 635/667 nm fluorescence, primary screen (AID 1097); details: small-molecule microarray, higher = more signal;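 note: probe is a biotinylated anti-EGFR antibody binding compounds printed on slides; score combines fluorescence near 667 nm and signal to noise of each spot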
[11] = tested on: Plasmodium falciparum Sir2 (PF13_0152, Sir2A); experiment: Plasmodium falciparum Sir2A binding compounds – biochemical, small-molecule microarray, 635 nm fluorescence, primary screen (AID 1098); details: fluorescence 635 nm, higher = more signal;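 note: score merges spot fluorescence intensity with its signal-to-noise ratio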
[12] = probe aDKK1 binding to arrayed compounds – biochemical, biotinylated probe, 635/667 nm fluorescence, primary screen (AID 1099); details: small-molecule microarray, higher = more signal;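 note: score merges 667nm spot fluorescence with signal to noise across triplicate slides; reference of the scale not given here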
[13] = probe aCHRDL2 binding to arrayed compounds – biochemical, biotinylated probe, 635/667 nm fluorescence, primary screen (AID 1100); details: small-molecule microarray, higher = more signal
[14] = change in splice reporter luminescence, either direction, cell-based, HEK293, spliceosome inhibition project, primary screen (AID 1101); details: HEK293 splicing luciferase reporter, 24 h, higher = more signal, called active from +8 up or from −8 down;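 note: HEK293 cells carrying a splicing-competent luciferase reporter gene; test concentration not given here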
[15] = target: Fibroblast growth factor 10 (Homo sapiens) (UniProt O15520); experiment: compounds binding fibroblast growth factor 10 – biochemical, small-molecule microarray, 635 nm fluorescence, primary screen (AID 1102); details: FGF10 binding, fluorescence 635 nm, higher = more signal
Chain of Fibroblast growth factor 10 (Homo sapiens) (O15520 whole entry, looked up): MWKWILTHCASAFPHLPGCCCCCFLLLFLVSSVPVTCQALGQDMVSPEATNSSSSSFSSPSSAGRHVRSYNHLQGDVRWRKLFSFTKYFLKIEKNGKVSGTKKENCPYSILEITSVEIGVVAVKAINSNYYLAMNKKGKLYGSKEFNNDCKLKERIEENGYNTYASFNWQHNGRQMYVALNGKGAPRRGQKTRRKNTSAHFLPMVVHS

[16] = tested on: glycogen synthase kinase-3 (GSK3A per assay name; protocol says GSK3B); experiment: compounds binding glycogen synthase kinase-3 – biochemical, small-molecule microarray, 635 nm fluorescence, GSK3A, primary screen (AID 1103); details: fluorescence 635 nm, higher = more signal; note: the record names both GSK3A and GSK3B
[17] = target: Epidermal growth factor receptor (Homo sapiens) (UniProt P00533); experiment: compounds binding epidermal growth factor receptor – biochemical, small-molecule microarray, 635 nm fluorescence, primary screen (AID 1104); details: EGFR binding, higher = more signal;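 note: score merges 667 nm emission intensity with spot signal to noise over triplicate slides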
Chain of Epidermal growth factor receptor (Homo sapiens) (P00533 whole entry, looked up): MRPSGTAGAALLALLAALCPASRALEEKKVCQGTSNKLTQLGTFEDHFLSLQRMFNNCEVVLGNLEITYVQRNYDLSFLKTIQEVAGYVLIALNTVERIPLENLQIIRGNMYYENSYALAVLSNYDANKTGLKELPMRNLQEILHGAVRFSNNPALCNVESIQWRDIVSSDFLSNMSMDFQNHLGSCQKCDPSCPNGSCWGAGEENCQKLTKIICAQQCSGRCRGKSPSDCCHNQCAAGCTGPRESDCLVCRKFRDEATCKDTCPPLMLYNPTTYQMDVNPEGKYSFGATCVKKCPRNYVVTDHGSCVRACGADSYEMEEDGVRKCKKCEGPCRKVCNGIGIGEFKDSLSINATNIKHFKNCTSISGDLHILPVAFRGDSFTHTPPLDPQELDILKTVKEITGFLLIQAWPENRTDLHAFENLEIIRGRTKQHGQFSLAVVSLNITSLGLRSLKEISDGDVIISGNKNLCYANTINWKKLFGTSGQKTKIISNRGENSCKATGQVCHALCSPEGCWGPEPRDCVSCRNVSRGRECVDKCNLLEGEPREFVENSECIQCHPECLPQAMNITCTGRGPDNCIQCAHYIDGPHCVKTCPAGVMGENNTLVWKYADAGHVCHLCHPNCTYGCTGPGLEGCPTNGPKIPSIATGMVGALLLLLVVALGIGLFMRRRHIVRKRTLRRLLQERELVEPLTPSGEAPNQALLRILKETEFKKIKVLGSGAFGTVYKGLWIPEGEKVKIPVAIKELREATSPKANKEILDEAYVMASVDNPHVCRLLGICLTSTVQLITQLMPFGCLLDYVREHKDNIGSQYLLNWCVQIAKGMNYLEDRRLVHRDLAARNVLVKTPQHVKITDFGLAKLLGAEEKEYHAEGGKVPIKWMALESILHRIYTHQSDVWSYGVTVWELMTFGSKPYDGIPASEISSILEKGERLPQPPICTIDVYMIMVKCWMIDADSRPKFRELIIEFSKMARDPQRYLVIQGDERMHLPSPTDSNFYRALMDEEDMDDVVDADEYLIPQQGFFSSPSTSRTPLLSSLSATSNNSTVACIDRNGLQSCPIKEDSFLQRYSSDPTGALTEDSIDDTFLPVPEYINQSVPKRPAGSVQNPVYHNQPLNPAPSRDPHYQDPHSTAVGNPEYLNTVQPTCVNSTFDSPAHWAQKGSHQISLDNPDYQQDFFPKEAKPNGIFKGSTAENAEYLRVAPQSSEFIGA

[18] = target: Follistatin-related protein 3 (Homo sapiens) (UniProt O95633); experiment: compounds binding follistatin-related protein 3 – biochemical, small-molecule microarray, 635 nm fluorescence, primary screen (AID 1105); details: FSTL3 binding, higher = more signal;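 note: score merges emission near 667 nm and signal to noise per printed spot across three slides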
Chain of Follistatin-related protein 3 (Homo sapiens) (O95633 whole entry, looked up): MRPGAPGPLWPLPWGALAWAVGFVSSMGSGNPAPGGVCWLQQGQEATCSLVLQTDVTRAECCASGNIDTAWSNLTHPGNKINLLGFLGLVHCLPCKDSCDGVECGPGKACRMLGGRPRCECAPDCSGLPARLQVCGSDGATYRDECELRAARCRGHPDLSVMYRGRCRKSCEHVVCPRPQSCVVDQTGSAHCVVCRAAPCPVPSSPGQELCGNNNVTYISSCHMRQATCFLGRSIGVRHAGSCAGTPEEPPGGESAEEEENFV

[19] = target: Dickkopf-related protein 1 (Homo sapiens) (UniProt O94907); experiment: small molecules binding DKK1 protein – biochemical, small-molecule microarray, 635 nm fluorescence scan, primary screen (AID 1106); details: higher = more signal;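 note: score merges emission near 667 nm with signal to noise over three replicate slides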
Chain of Dickkopf-related protein 1 (Homo sapiens) (O94907 whole entry, looked up): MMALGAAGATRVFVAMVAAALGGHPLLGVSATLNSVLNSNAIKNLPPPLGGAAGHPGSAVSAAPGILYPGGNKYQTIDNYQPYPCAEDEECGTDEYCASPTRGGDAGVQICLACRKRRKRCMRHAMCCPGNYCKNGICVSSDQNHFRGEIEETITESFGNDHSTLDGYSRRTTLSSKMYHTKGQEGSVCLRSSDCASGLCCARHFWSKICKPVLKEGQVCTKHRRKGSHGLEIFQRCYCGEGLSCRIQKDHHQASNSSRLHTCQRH

[20] = tested on: Inhibin beta A chain (activin A); experiment: small molecules binding activin A – biochemical, small-molecule microarray, 635 nm fluorescence scan, primary screen (AID 1107); details: INHBA, higher = more signal;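 note: mouse activin A protein probed at 4.33 µg/mL on printed slides; score merges bound-protein fluorescence near 667 nm with spot signal-to-noise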

Row | SMILES | composite z-score [1] | z-score [2] | z-score [3] | z-score [4] | composite z-score [5] | z-score [6] | composite z-score [7] | composite z-score [8] | composite z-score [9] | composite z-score [10] | composite z-score [11] | composite z-score [12] | composite z-score [13] | z-score [14] | composite z-score [15] | composite z-score [16] | composite z-score [17] | composite z-score [18] | composite z-score [19] | composite z-score [20]
1 | O=C1NC(=O)C2C1C=CC(C(O)CCc1ccccc1)N2Nc1ccccn1 (stereo not given) | 0.509 | -0.974 (inactive) | 1.51 (inactive) | -0.312 (inactive) | 1.51 | -0.581 (inactive) | -0.0719 | 0.103 | 0.312 | -0.0659 | 0.539 | 0.673 | 0.778 | -0.735 (inactive) | 0.165 | 0.44 | 0.261 | 0.155 | 0.156 | 0.584
2 | O=C1O[C@H](c2ccccc2)[C@H](c2ccccc2)N2[C@H]1[C@@H](C(=O)N1CCN(c3ncccn3)CC1)[C@]1(C(=O)Nc3ccc(C#CCCO)cc31)[C@H]2c1ccc(OCCO)cc1 | 1.54 | 0.987 (inactive) | 1.14 (inactive) | 4.15 (inactive) | 3.13 | 0.132 (inactive) | 0.152 | 1.47 | 1.1 | 0.155 | 1.66 | 0.115 | 0.536 | -0.0244 (inactive) | 1.11 | 1.28 | 1.12 | 1.48 | 0.949 | 0.463
3 | CC(C)NC(=O)[C@@]1(Cc2ccccc2I)c2ccccc2C(=O)N(Cc2ccccc2C(F)(F)F)[C@H]1c1ccc(CO)cc1 | 1.53 | -0.442 (inactive) | -1.48 (inactive) | -0.918 (inactive) | 2.84 | 0.125 (inactive) | 0.158 | 0.461 | 0.662 | -0.0304 | 1.75 | 0.474 | 0.594 | 0.4 (inactive) | 0.157 | 0.182 | -0.251 | 0.0273 | -0.467 | 0.299
4 | CC(=O)NCCCC[C@@H]1NC(=O)[C@@H]2C[C@H](C(=O)NCCCC[N+](C)(C)C)[C@H](c3cccc(OCCO)c3)N2C1=O | -0.598 | 0.408 (inactive) | 0.338 (inactive) | -0.465 (inactive) | -0.0272 | -0.427 (inactive) | 0.127 | 1.94 | 0.801 | -0.162 | 1.08 | -0.11 | 0.275 | 0.677 (inactive) | 0.766 | -0.57 | -0.734 | 1.02 | 0.232 | -0.146
5 | COc1ccc(C(=O)Nc2ccc(CN3C(=O)[C@]4(O[C@H](CCn5cc([C@H](O)c6ccccc6)nn5)[C@@H]([Si](C)(C)c5ccc(OC)cc5)[C@@H]4C)c4ccccc43)cc2)cc1 | 0.466 | -0.0933 (inactive) | -0.262 (inactive) | 1.61 (inactive) | 0.658 | -0.615 (inactive) | 0.101 | 0.341 | -0.047 | -0.169 | 0.789 | 0.294 | 0.824 | -1.41 (inactive) | -0.09 | -0.109 | -0.39 | -0.113 | 0.102 | 1.47
6 | C[C@@]1([C@@H](NC(=O)c2cccs2)c2ccc(-c3ccccc3)cc2)C[C@H]1C1CCCCC1 | -1.61 | 1.53 (inactive) | -0.584 (inactive) | -0.578 (inactive) | 2.95 | -0.474 (inactive) | -0.288 | -0.786 | -1.31 | -0.239 | 0.385 | -0.336 | 0.126 | -3.26 (inactive) | -0.728 | -1.74 | -0.84 | -0.671 | 0.0374 | 1.49
7 | C=C(/C(=C/C[C@@H](OC(=O)c1ccncc1)c1ccccc1OCCO)c1cnc2ccccc2c1)C(C)C | 1.54 | -24.2 (active) | -20.3 (active) | -4.07 (inactive) | 2.72 | -0.0023 (inactive) | 0.0113 | 1.91 | 1.07 | 0.0381 | 0.25 | 0.0171 | -0.21 | -2.43 (inactive) | 1.55 | 1.29 | 1.23 | 1.61 | 0.413 | 1.77
8 | O=C(O)[C@@]1(Cc2ccccc2)COC(c2ccc(OCCCO)cc2)=N1 | -0.269 | 0.661 (inactive) | 1.01 (inactive) | 1.3 (inactive) | 2.64 | 0.598 (inactive) | -0.0915 | -0.66 | -0.776 | -0.229 | 1.01 | 0.413 | 0.988 | 0.483 (inactive) | -0.38 | -0.835 | -0.645 | -1.14 | -0.91 | 0.53
9 | COc1ccc([Si](C)(C)[C@@H]2[C@@H](CC(=O)N3Cc4ccccc4C[C@H]3CO)O[C@]3(C(=O)N(Cc4cccc(N5CCCCC5=O)c4)c4ccccc43)[C@H]2C)cc1 | 1.55 | 0.318 (inactive) | 1.41 (inactive) | 2.4 (inactive) | 1.79 | 0.73 (inactive) | -0.0878 | 1.41 | 1.07 | -0.0356 | 0.856 | -0.154 | -0.222 | -1.46 (inactive) | 0.689 | 1.2 | 0.968 | 1.33 | 1.17 | 0.435
10 | COc1ccc([Si](C)(C)[C@@H]2[C@@H](CCO)O[C@]3(C(=O)N(Cc4ccc(N5C(=O)c6ccccc6Oc6ccccc65)cc4)c4ccccc43)[C@H]2C)cc1 | 0.106 | 3.36 (inactive) | 0.262 (inactive) | 37.6 (active) | -0.49 | 0.045 (inactive) | -0.0359 | -0.0905 | 0.18 | -0.241 | -0.364 | -0.0754 | 0.543 | -0.853 (inactive) | -0.791 | -1.07 | -1.57 | -0.644 | -0.815 | -0.557
